In PMC5700166:

Assays:
Test in all cases: protein-binding microarray (PBM); PBM: ~300 nM protein, 6 mM HEPES pH 7.8, 80 mM KCl, 0.5 mM EDTA, 0.5 mM EGTA, 6% glycerol, 35 ng/ul poly-dIdC, 1% milk, 1 h, room temperature; Ap Aiptasia and Nv Nematostella (sea anemones) / Co Capsaspora / Aq Amphimedon (sponge) / Dm Drosophila / Hu human; RHD is the Rel homology domain; high values mean tight binding
Conditions in all cases: dsDNA, one strand shown
[1] = target: T1, GST-Ap-NF-kB RHD (Exaiptasia pallida (Aiptasia), UniProt A0A913YAJ5 2-422)
T1 sequence: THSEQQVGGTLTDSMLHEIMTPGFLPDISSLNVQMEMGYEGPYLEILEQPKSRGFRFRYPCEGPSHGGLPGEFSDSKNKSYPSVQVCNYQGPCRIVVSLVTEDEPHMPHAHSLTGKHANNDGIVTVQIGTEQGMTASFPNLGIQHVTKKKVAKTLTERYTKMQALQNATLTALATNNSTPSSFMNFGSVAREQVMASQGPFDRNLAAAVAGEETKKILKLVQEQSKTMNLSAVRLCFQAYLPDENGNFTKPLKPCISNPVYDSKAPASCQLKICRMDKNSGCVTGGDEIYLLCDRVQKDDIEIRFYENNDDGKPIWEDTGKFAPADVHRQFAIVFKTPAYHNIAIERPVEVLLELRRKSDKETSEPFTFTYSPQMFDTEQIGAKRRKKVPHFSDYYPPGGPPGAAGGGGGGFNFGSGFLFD

[2] = target: T2, GST-Nv-NF-kB (Cys allele) (Nematostella vectensis, UniProt E5G601 2-411)
T2 sequence: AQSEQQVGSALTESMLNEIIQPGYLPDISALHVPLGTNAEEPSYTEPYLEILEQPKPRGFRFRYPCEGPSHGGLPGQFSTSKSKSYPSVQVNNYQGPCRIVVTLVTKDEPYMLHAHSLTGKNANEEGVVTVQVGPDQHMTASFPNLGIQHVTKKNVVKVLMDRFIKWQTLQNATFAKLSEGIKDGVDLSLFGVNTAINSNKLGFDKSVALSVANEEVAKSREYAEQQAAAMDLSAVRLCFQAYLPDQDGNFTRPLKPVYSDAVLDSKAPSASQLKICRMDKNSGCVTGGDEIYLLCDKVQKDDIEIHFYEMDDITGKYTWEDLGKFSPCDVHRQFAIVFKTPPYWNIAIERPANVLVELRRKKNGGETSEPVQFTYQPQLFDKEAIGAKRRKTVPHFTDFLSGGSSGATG

[3] = target: T3, GST-Co-NF-kB (Capsaspora owczarzaki, UniProt F1ARL5 200-546)
T3 sequence: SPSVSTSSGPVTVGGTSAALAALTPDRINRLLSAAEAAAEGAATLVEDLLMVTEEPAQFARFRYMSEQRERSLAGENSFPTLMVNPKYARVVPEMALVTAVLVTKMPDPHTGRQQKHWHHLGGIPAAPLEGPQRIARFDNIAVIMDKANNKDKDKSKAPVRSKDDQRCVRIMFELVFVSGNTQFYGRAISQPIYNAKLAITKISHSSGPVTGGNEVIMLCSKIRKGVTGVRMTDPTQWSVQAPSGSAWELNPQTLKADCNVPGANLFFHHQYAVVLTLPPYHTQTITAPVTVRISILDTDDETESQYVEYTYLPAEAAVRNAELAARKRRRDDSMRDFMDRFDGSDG

[4] = target: T4, GST-Dm-Relish (Drosophila melanogaster, UniProt Q94527 99-473)
T4 sequence: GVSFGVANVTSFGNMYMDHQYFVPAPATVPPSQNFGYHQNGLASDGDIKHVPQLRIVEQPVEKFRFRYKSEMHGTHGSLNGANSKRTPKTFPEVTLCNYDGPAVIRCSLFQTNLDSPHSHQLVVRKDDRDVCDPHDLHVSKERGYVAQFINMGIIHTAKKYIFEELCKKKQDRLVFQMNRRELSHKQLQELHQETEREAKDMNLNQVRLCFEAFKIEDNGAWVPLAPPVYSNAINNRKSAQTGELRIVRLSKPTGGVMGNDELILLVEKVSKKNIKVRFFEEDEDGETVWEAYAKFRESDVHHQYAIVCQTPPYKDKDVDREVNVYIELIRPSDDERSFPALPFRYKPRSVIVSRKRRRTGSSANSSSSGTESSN

[5] = target: T5, GST-Aq-NF-kB (Amphimedon queenslandica, UniProt A9Y5G7 2-389)
T5 sequence: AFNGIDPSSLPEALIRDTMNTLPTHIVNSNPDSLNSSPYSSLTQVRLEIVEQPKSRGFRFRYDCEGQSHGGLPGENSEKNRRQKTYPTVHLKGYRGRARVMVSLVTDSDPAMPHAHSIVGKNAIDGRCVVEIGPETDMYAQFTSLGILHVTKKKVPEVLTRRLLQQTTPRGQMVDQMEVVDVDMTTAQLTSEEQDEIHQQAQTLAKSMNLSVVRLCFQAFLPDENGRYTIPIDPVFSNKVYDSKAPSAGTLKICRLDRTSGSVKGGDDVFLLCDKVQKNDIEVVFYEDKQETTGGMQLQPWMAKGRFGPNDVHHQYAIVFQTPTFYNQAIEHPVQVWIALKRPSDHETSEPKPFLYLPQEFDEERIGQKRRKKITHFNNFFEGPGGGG

Sequence	binding signal [1] [z-score]	binding signal [2] [z-score]	binding signal [3] [z-score]	binding signal [4] [z-score]	binding signal [5] [z-score]
CCGATTAACATCAGGGTTTTTTATGATGTTAATCGGGTCTTGATTCGCTTGACGCTGCTG	4.39	5.06	1.36	5.89	6.24
CCGATTAACATCAGGGGAGTATATGATGTTAATCGGGTCTTGATTCGCTTGACGCTGCTG	4.78	3.81	4.7	2.18	3.95
CCGATTAACATCAAGGGGTCCCCTGATGTTAATCGGGTCTTGATTCGCTTGACGCTGCTG	5.55	3.3	1.66	6.15	4.02
CCGATTAACATCAGGGATTCACCTGATGTTAATCGGGTCTTGATTCGCTTGACGCTGCTG	5.22	4.92	1.03	9.89	5.57
CCGATTAACATCAGGGGGGGTACTGATGTTAATCGGGTCTTGATTCGCTTGACGCTGCTG	5.04	3.45	4.54	5.04	4.67
CCGATTAACATCAGGGGAGTACATGATGTTAATCGGGTCTTGATTCGCTTGACGCTGCTG	4.22	2.88	3.31	6.35	3.06
CCGATTAACATCAAGCAACCCCCTGATGTTAATCGGGTCTTGATTCGCTTGACGCTGCTG	5.23	3.34	2.21	5.19	4.14
CCGATTAACATCAGGAGTTACCCTGATGTTAATCGGGTCTTGATTCGCTTGACGCTGCTG	2.75	3.81	2.23	5.11	6.71
CCGATTAACATCAGGGGGTCTACTGATGTTAATCGGGTCTTGATTCGCTTGACGCTGCTG	4.22	2.44	1.58	7.11	4.4
CCGATTAACATCAAAGGTCCCCCTGATGTTAATCGGGTCTTGATTCGCTTGACGCTGCTG	6.07	4.14	4.7	4.42	4.58
CCGATTAACATCACATTGTCCCCTGATGTTAATCGGGTCTTGATTCGCTTGACGCTGCTG	4.03	4.18	4.12	1.73	3.26
CCGATTAACATCAGGAACTACCCTGATGTTAATCGGGTCTTGATTCGCTTGACGCTGCTG	2.97	2.75	1.33	3.64	5.04
CCGATTAACATCAGGGGGTAATATGATGTTAATCGGGTCTTGATTCGCTTGACGCTGCTG	4.99	4.47	6.77	2.66	4.45
CCGATTAACATCAGGGTATTCCATGATGTTAATCGGGTCTTGATTCGCTTGACGCTGCTG	3.89	4.62	1.19	5.81	4.83
CCGATTAACATCAGGGAGCTCCCTGATGTTAATCGGGTCTTGATTCGCTTGACGCTGCTG	4.49	3.24	1.46	3.76	6.36
CCGATTAACATCAGGGATTTCCATGATGTTAATCGGGTCTTGATTCGCTTGACGCTGCTG	4.13	3.8	1.29	7.94	5.39
CCGATTAACATCAGGAATACCCATGATGTTAATCGGGTCTTGATTCGCTTGACGCTGCTG	4.37	4.62	1.39	4.16	4.54
CCGATTAACATCAGAAATTCCCATGATGTTAATCGGGTCTTGATTCGCTTGACGCTGCTG	4.5	6.44	4.07	5.05	4.99
CCGATTAACATCAACCACCCCCCTGATGTTAATCGGGTCTTGATTCGCTTGACGCTGCTG	3.74	2.31	4.22	4.6	3.9
CCGATTAACATCAAACCCCCCCGTGATGTTAATCGGGTCTTGATTCGCTTGACGCTGCTG	6.76	3.82	5.57	7	4.9
CCGATTAACATCAACCCCCGGCTTGATGTTAATCGGGTCTTGATTCGCTTGACGCTGCTG	4.17	2.37	2.79	4.35	2.51
CCGATTAACATCACGGGATTTCCTGATGTTAATCGGGTCTTGATTCGCTTGACGCTGCTG	4.81	4.51	1.37	7.57	6.62
CCGATTAACATCAGGCCACCCCCTGATGTTAATCGGGTCTTGATTCGCTTGACGCTGCTG	3.91	2.49	2.66	5.42	5.7
CCGATTAACATCAGGGAATCTCATGATGTTAATCGGGTCTTGATTCGCTTGACGCTGCTG	2.33	3.41	1.96	1.4	3.46
CCGATTAACATCAGGGGGATAGATGATGTTAATCGGGTCTTGATTCGCTTGACGCTGCTG	4.85	3.25	5.41	2.03	3.47

Sequence	binding signal [1] [z-score]	binding signal [2] [z-score]	binding signal [3] [z-score]	binding signal [4] [z-score]	binding signal [5] [z-score]
CCGATTAACATCAAAGAAGCCCCTGATGTTAATCGGGTCTTGATTCGCTTGACGCTGCTG	4.38	5.52	1.52	4.39	5.13
CCGATTAACATCAAGGGGGTAAATGATGTTAATCGGGTCTTGATTCGCTTGACGCTGCTG	5.28	3.77	6.69	2.72	4.26
CCGATTAACATCACGGATTTCCCTGATGTTAATCGGGTCTTGATTCGCTTGACGCTGCTG	3.73	5.2	3.28	5.3	5.69
CCGATTAACATCAGGGGTATACCTGATGTTAATCGGGTCTTGATTCGCTTGACGCTGCTG	4.25	2.43	3.98	4.15	4.94
CCGATTAACATCACCAATTTCCCTGATGTTAATCGGGTCTTGATTCGCTTGACGCTGCTG	3.3	4.17	3.83	1.84	3.17
CCGATTAACATCAAAAGAATCCCTGATGTTAATCGGGTCTTGATTCGCTTGACGCTGCTG	3.44	3.59	1.15	5.35	4.69
CCGATTAACATCAAAGGAATCCCTGATGTTAATCGGGTCTTGATTCGCTTGACGCTGCTG	3.02	2.14	1.06	7.59	2.92
CCGATTAACATCAGGGGATAAAATGATGTTAATCGGGTCTTGATTCGCTTGACGCTGCTG	4.6	5.11	7.5	3.31	4.05
CCGATTAACATCAAAAATCCCTATGATGTTAATCGGGTCTTGATTCGCTTGACGCTGCTG	5.18	5.21	1.39	6.49	5.85
CCGATTAACATCACGTTATTCCCTGATGTTAATCGGGTCTTGATTCGCTTGACGCTGCTG	2.79	2.96	2.74	4.77	2.9
CCGATTAACATCAATTTTTCCCATGATGTTAATCGGGTCTTGATTCGCTTGACGCTGCTG	2.62	4.2	5.21	1.64	3.27
CCGATTAACATCAAATACTTCCCTGATGTTAATCGGGTCTTGATTCGCTTGACGCTGCTG	2.22	3.32	2.96	2.69	4.24
CCGATTAACATCACCCGATTCCCTGATGTTAATCGGGTCTTGATTCGCTTGACGCTGCTG	2.55	2.62	2.5	1.62	2.54
CCGATTAACATCAGGGGATGGGATGATGTTAATCGGGTCTTGATTCGCTTGACGCTGCTG	3.51	3.51	2.16	1.4	2.91
CCGATTAACATCAGGGGATCCCATGATGTTAATCGGGTCTTGATTCGCTTGACGCTGCTG	7.15	5.1	2.81	10	4.95
CCGATTAACATCACGCAATTCCCTGATGTTAATCGGGTCTTGATTCGCTTGACGCTGCTG	2.72	4.1	2.33	1.52	3.43
CCGATTAACATCACCCCTCCCCCTGATGTTAATCGGGTCTTGATTCGCTTGACGCTGCTG	4.84	3.91	4.73	3.78	4.12
CCGATTAACATCAAGCGTTCCCCTGATGTTAATCGGGTCTTGATTCGCTTGACGCTGCTG	5.35	5.36	4.53	3.82	4.01
CCGATTAACATCAAATTTTCCCATGATGTTAATCGGGTCTTGATTCGCTTGACGCTGCTG	3.65	5.18	5.19	1.94	4.45
CCGATTAACATCACAGGGAAAAATGATGTTAATCGGGTCTTGATTCGCTTGACGCTGCTG	2.81	4.49	5.03	1.6	3.9
CCGATTAACATCAAGAATTCCCGTGATGTTAATCGGGTCTTGATTCGCTTGACGCTGCTG	4.85	6.36	4.23	4.9	5.46
CCGATTAACATCAACCCTCCCCCTGATGTTAATCGGGTCTTGATTCGCTTGACGCTGCTG	3.89	3.26	4.5	2.76	3.64
CCGATTAACATCAACGGGAATTCTGATGTTAATCGGGTCTTGATTCGCTTGACGCTGCTG	4.32	5.7	3.23	4.15	4.74
CCGATTAACATCAAGTTTTCCCATGATGTTAATCGGGTCTTGATTCGCTTGACGCTGCTG	2.53	3.86	4.78	1.42	2.83
CCGATTAACATCAGGGGGTGTTATGATGTTAATCGGGTCTTGATTCGCTTGACGCTGCTG	4.69	4.31	3.42	4.34	5.4
